Source: PubChem BioAssay
Hits are enriched below; roughly 4.8% of the tested compounds scored in any of these assays.
ATXN2 expr inh: ATXN2 expression inhibition; HEK-293 ATXN2-luciferase reporter, luminescence, 24 h; Potency, µM (top dose mostly 57 µM), without a hit: top-dose activity change, negative = inhibition, most hits filed as inhibitors; 360,000 compounds, 0.72% hits; AID 1745845; also: potency is read from the fitted curve at half-maximal effect; % is scaled to controls: 0 for no effect and ±100 for the full control effect; nearly all actives have a fitted effect of over 55% in size
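qHTS (up to 57 uM final) was run with 24 h compound exposure of reporter cells at 37 °C. Each well was multiplexed: SteadyGlo luminescence measured ATXN2-luciferase expression after a fluorogenic Gly-Phe-AFC viability readout (25 uM final).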
D3 ag: agonists of human D3 dopamine receptor | max activation, % | P35462 | D3R DiscoveRx beta-arrestin cells, luminescence, 90 min | 410,000 compounds, 0.58% hits; in the data active = max activation above about 30%; also: 0% is about no effect
Target sequence (P35462 whole entry, looked up): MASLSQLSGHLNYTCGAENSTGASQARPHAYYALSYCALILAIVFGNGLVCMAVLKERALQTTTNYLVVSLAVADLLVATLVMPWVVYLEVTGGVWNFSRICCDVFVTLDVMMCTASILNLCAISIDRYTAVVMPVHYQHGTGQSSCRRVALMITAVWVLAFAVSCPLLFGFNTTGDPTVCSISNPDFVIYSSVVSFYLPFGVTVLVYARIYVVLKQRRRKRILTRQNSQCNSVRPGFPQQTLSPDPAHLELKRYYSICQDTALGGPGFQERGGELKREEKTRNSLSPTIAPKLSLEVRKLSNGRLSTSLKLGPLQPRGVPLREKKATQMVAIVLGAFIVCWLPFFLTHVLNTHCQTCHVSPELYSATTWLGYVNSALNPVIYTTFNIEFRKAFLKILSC
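Agonist mode: compounds and dopamine controls were applied to plated cells for 90 min at 37 degrees C after an overnight attachment at 1500 cells/well. Luminescent read-out followed 30 - 60 minutes at room temperature with DiscoveRx detection reagent.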
TGFb inhibitor: TGF-b pathway inhibition | HepG2 CAGA-GFP TGF-b/SMAD3 reporter, GFP fluorescence, 18 h; TGF-beta stimulated, 500 pg/mL final | Potency, µM (highest dose often 46.1 µM), without a hit: at the top dose activity, negative = inhibition, actives largely listed as inhibitors | 410,000 compounds, 1.2% hits; also: potency is read from the fitted curve at half-maximal effect; % is scaled to controls: 0 for no effect and ±100 for the full control effect; nearly all actives have a fitted effect of over 65% in size
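TGF-beta reporter screen: HEPG2 CAGA-GFP, 1% FBS, 500 pg/mL TGF-beta final, 18 h; per-cell GFP summed per well; curves fitted and categorized by class.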
S2 tox: reduces viability in counter-screen for ATXN expression inhibitors; S2 cells (HEK-293 line with an ATXN2-luciferase reporter) viability, CellTiter-Fluor protease fluorescence, 24 h; Potency, µM (series often up to 56.7 µM), most hits filed as cytotoxic; 400,000 compounds, 0.49% hits; AID 651635; also: potency is read from the fitted curve at half-maximal effect; nearly all actives have a fitted effect of over 40% in size
DRD3 antagonist: antagonists of human D3 dopamine receptor. P35462. D3R cells, DiscoveRx beta-arrestin luminescence, antagonist mode; hits give low values. max response, negative = inhibition, %. 360,000 compounds, 2.5% hits; in the data active = max response below about -50%; inconclusive = no clear call, values can overlap the other calls; also: % is scaled to controls: 0 for no effect and ±100 for the full control effect
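Cells expressing the human receptor were seeded at 1500 cells/well, incubated overnight at 37 degrees C in 5% CO2, then exposed to library compounds with dopamine controls for 90 minutes at 37 degrees C before luminescent detection.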
HepG2 viability: counter-screen for TGF-b inhibitors: cytotoxicity in HepG2 cells; AID 588856; Potency, µM (series often up to 46.1 µM), inactives show at the highest dose activity change, negative = cytotoxicity, hits mostly cytotoxic; 410,000 compounds, 0.76% hits; HepG2 CAGA-GFP viability, ATP luminescence, 18 h; also: potency is read from the fitted curve at half-maximal effect
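CellTiter-Glo luminescence gave cytotoxicity after 18 hours at 37 degrees C. The cells were HepG2 CAGA-GFP in 1% FBS DMEM, stimulated with 500 pg/mL TGF-beta after compound addition. %Activity was normalised to no-cell wells (complete cell-killing) and DMSO (no toxicity), and curves were fitted and classified.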
* marks the source's active call; other numbers are inactive results; i = inactive; ? = inconclusive; nt = no result given. Unless noted, calls follow the shape of the dose curve; as a rule, active = well fitted curve in the direction sought with a large enough effect; inconclusive = small, poorly fitted or top-dose-only effect, or another doubt; inactive = no such curve, though single readings can be large; an effect the other way counts as inactive or inconclusive.

SMILES	ATXN2 expr inh	D3 ag	TGFb inhibitor	S2 tox	DRD3 antagonist	HepG2 viability
COc1cc(/C=C/[N+](=O)[O-])ccc1OCc1cccc(C(=O)O)c1	28.2µM*	-0.6	?	?	-24.1	-39.6%
Cc1ccc(NC(=O)Cn2c(=O)n(-c3ccccc3)c(=O)c3ccc(C(=O)NCc4ccc5c(c4)OCO5)cc32)c(C)c1	-14.6%	-10.0	-4.7%	?	nt	-10.6%
NC(=O)C1(N2CCCCC2)CCN(CC(=O)Nc2cc(Cl)ccc2Cl)CC1	-10.1%	-62.5	0.3%	i	-88.2*	5.9%
Cc1[nH]c(=O)[nH]c(=O)c1Sc1ccccc1[N+](=O)[O-]	27.6%	-8.7	19.4%	i	-4.2	-14.2%
NC(=O)c1ccc(CN2CCc3ccccc3C2)cc1	4.0%	-22.4	8.7%	i	-82.5*	1.4%
CN1CCN(C(=O)CCCOc2ccc(Cl)cc2Cl)CC1	-0.3%	-2.6	17.6%	i	-53.3*	-32.5%
CCc1nc(C)c(-c2ccccc2)c(=O)[nH]1	1.2%	-6.8	0.2%	i	-93.8*	-1.0%
O=C(O)c1ccc(O)c2ncc(N3CCOCC3)cc12	-8.1%	nt	nt	nt	nt	nt
CCOc1ccc2[nH]c3c(NCCO)ncnc3c2c1	0.5%	0.1	-21.6%	i	-13.1	0.2%
COC(=O)Cc1ccc(NC(=S)N2CCN(c3ccc(OC)cc3)CC2)cc1	-1.5%	4.1	?	i	5.6	-3.9%
O=C1OC2(c3ccccc31)c1cc(I)c(O)c(I)c1Oc1c2cc(I)c(O)c1I	-7.3%	-33.9	nt	35.5µM*	nt	nt
C#CCOc1c(Br)cc(C2C(C(=O)OC)=C(C)NC3=C2C(=O)c2ccccc23)cc1OCC (configuration not stated)	1.8%	-35.3	-20.2%	?	nt	-0.1%
CCN(c1ccccc1)c1ncnc2c1cnn2-c1ccc(OC)cc1	82.1%	11.4	39.8%	i	nt	-7.6%
Cc1ccc(NC(=O)c2nc(S(=O)(=O)Cc3ccccc3F)ncc2Cl)cc1	nt	nt	?	nt	nt	10µM*
Cc1nnc(SCC(=O)NCC2CCCO2)n1Cc1ccccc1 (configuration not stated)	-7.2%	78.1*	0.0%	i	-8.3	-17.2%
COc1cccc(OC)c1C(=O)Nc1cccc(-c2nc3cc(C)cc(C)c3o2)c1	1.3%	8.6	?	i	nt	-32.1%
CCN1/C(=C/c2ccc3ccccc3[n+]2CC)C=Cc2ccccc21	3.16µM*	-9.6	1.78µM*	10µM*	-52.5*	10µM*
O=C(NC1CCN(C(=O)NCc2ccccc2)CC1)c1cccc(F)c1	-4.3%	2.8	3.1%	i	2.7	8.1%
Cn1c(=O)oc2cc(S(=O)(=O)NCCN3CCCCCC3)ccc21	-6.7%	0.1	10.5%	i	1.7	6.2%
Cc1ccc2c(c1)C(=C(C#N)C#N)C(=O)N2CCN1CCOCC1	-2.0%	-2.4	-11.0%	i	-14.8	-17.7%
Cc1cc(-n2c(SCC(=O)Nc3ccc(Br)cc3)nc3n[nH]c(C)c3c2=N)ccc1Cl	-23.0%	0.1	-11.4%	?	-17.1	-15.3%
CCOc1ccc(OCC(O)CN2CCc3ccccc3C2)cc1 (configuration not stated)	nt	0.6	-7.6%	i	-98.0*	-21.4%
Cc1ccc(-c2noc(-c3c(C)noc3C)n2)cc1	nt	1.4	1.6%	i	3.6	0.891µM*
COc1cc(OC)c2ccc(=O)oc2c1C(CCN1CCCC1)c1ccc(N(C)C)cc1 (configuration not stated)	5.2%	-43.1	-11.0%	?	0.0	-2.0%
CC1=C(C(=O)N(C(C)C)C(C)C)CC(CC(=O)NC(c2ccccc2)c2ccccc2)C(=O)N1CCC1=CCCCC1 (configuration not stated)	0.0%	-3.0	11.2µM*	nt	-12.9	-26.9%
SMILES	ATXN2 expr inh	D3 ag	TGFb inhibitor	S2 tox	DRD3 antagonist	HepG2 viability
CN1C(=O)c2[nH]nc(-c3ccc(F)cc3)c2C1c1cccc(O)c1 (configuration not stated)	nt	14.2	-7.8%	nt	nt	-14.6%
COc1ccccc1-c1n[nH]c(=S)o1	2.1%	-11.4	-12.3%	i	-81.6*	-20.1%
CCC(=O)NC(c1cccs1)c1cc(Cl)c2cccnc2c1O (configuration not stated)	nt	-3.6	?	i	?	16.6%
O=C(Nc1cccc(-c2nc3ccccc3[nH]2)c1)c1cccc(NC(=O)c2ccco2)c1	?	10.1	?	31.6µM*	25.4	-110.7%
Cc1cccc(CCNC(=O)c2cc3c(s2)-c2c(C)cccc2OC3)c1	0.6%	-14.2	0.8%	i	nt	-1.4%
COc1ccccc1CNCC(=O)Nc1cc(S(=O)(=O)N2CCOCC2)ccc1Cl	23.7%	13.1	6.0%	i	-8.3	7.0%
COc1ccc(-c2nc3c(=O)n(C)c(=O)nc-3n(C)n2)cc1	nt	nt	0.355µM*	nt	nt	0.562µM*
O=C(NC(c1ccc2c(c1)OCO2)c1ccccn1)C1CCN(CCOc2ccc(Cl)cc2Cl)CC1 (configuration not stated)	?	-10.9	?	?	-74.8*	-97.6%
Nc1ccc(-c2cnc(N)c(C(=O)c3cccnc3)n2)cn1	?	-11.1	7.94µM*	?	-4.8	-19.2%
COc1cc(/C=N/NC(=O)c2cccnc2)ccc1OS(=O)(=O)c1ccc(C)cc1	nt	-7.4	2.3%	i	0.8	8.5%
CCC(Cn1nnc2ccccc2c1=O)NC(=O)Nc1ccc(C)cc1C (configuration not stated)	nt	2.8	0.0%	nt	nt	-22.8%
NC(=O)SCC(=O)Nc1ccc(Cl)cc1	-11.2%	-10.5	?	i	-52.7*	-74.4%
CCN(CC)c1ccc(-c2nnc(SCC(=O)NCc3ccco3)n2CC)cc1	nt	nt	-23.4%	nt	nt	-37.7%
COc1cc(CNc2ccc3[nH]c(=O)[nH]c3c2)ccc1OCc1ccc(F)cc1	3.5%	5.2	-18.8%	i	11.7	-6.1%
COc1ccccc1CNCC(=O)Nc1cc(S(=O)(=O)N2CCCCC2)ccc1C	-15.8%	14.5	-16.8%	i	-50.7*	3.6%
CCOC(=O)C1CCCN(CCC(=O)Nc2ccc(C)cc2)C1 (configuration not stated)	4.4%	-6.6	7.6%	i	-70.7*	-16.7%
O=C1NC(=O)C(=Cc2ccc(-c3ccc(F)cc3)o2)S1	23.2%	nt	nt	nt	nt	nt
O=C(Cc1cccs1)NC1CC(=O)N(c2ccccc2)C1 (configuration not stated)	nt	-1.5	27.5%	nt	nt	8.7%
Cc1ccc(CNc2nc(NC(C)C)nc3ccsc23)c(C)c1	?	-16.1	?	?	2.6	-56.7%
O=S(=O)(N/N=C/c1cccc(OC2CSC2)c1)c1ccccc1	-12.2%	-10.0	-10.4%	i	-66.2*	4.2%
O=S(=O)(c1ccccc1)N1CCN=C1SCc1cccc(Cl)c1	-13.4%	0.8	12.6µM*	i	-9.9	-7.5%
Nc1nc(Cl)nc2c1ncn2[C@@H]1O[C@H](CO)[C@@H](O)[C@H]1F	0.0097µM*	nt	nt	nt	nt	nt
